Among the data in ChEMBL document CHEMBL4513216, “Probing the Open Global Health Chemical Diversity Library for Multistage-Active Starting Points for Next-Generation Antimalarials” (ACS Infect Dis, 2020) are INHIBITION values, retold here.

Out of some 69,000 compounds screened, about 8,600 (12%) showed an effect of 50% or more. Only a selection was taken, and strong results are over-represented in it overall.

The experiment concerns Plasmodium berghei. The experiment can be described thus: Screen against P. berghei liver stage (PbLuc), transformed with Luciferase, at 10uM. The experiment is classed as functional, HepG2. To be noted: tested at 10 uM.
Take `CC(=O)N1CCCCC1c1nc(N)ncc1-c1ccccc1` (stereo not drawn): the INHIBITION was determined as 38.1%.

On to `Cn1c(NCc2ccc(C(N)=O)cc2)nc2cc(Cl)ccc21`, for which the INHIBITION is 10.7%.

As to `Cc1c(NCc2ccc(C#N)cc2)cccc1S(=O)(=O)NC1CC1`, the INHIBITION is on record as 73.9%.

For `Cc1cc(C)nc(N2CCCC(c3cccc(-n4ccnc4)n3)C2)n1` (stereo not drawn), the INHIBITION was 69.3%.

On to `CC(C)N1CCC(NCc2cccnc2N(C)Cc2ccccc2)CC1`, for which the INHIBITION is 37.8%.

For `O=C1CC2(CCCCN2C(=O)c2cccs2)CN1CC1CC1` (stereo not drawn), the INHIBITION is listed as 11.2%.

As to `CN(Cc1ccco1)C(=O)NC(Cn1ccnc1)C(C)(C)C` (stereo not drawn), the INHIBITION amounted to -27.8%.

As to `CCCc1nnc(NCCc2noc(C3CCCC3)n2)o1`, the INHIBITION is 22.5%.

Take `CCc1c(C(=O)N2CCCN(C(C)=O)CC2)cnn1C(C)(C)C`: the INHIBITION is given as 44.3%.

On to `Cc1cnn(CC(C)NCc2ccc(OCC(N)=O)cc2)c1` (stereo not drawn), for which the INHIBITION came out at 58.5%.

For the compound `NC(=O)C(NC(=O)COC1CCCCC1)c1ccccc1` (stereo not drawn), the INHIBITION is 22.5%.

For `CC(=O)Nc1nc(CN(C)CC2CCCN2c2cccnn2)cs1` (stereo not drawn), the INHIBITION was 51.7%.

On to `COc1ccc(S(=O)(=O)Nc2cccnc2-n2cncn2)cc1C`, for which the INHIBITION is listed as 1.56%.

Turning to `CCCN1CCCN(C(=O)c2ccc(Oc3cccnc3)cc2)CC1`, the INHIBITION is listed as 61%.

As for `Cc1nc(CN(C)c2nccc(C(F)(F)F)n2)cs1`, the INHIBITION was determined as 50.1%.

Take `COc1ccc(Cl)cc1CNCCCn1ccnc1`: the INHIBITION is listed as -22.1%.

On to `CCOCCN1CCN(Cc2nc(C)no2)CC1CC` (stereo not drawn), for which the INHIBITION was 54.4%.

Take `Cc1cc(O)c(OCC(=O)Nc2nc3c(s2)CCCC3)cn1`: the INHIBITION is on record as 40%.

For `Cc1nc(CC(=O)NCCNc2nccc(C(F)(F)F)n2)cs1`, the INHIBITION is given as 22.6%.

For the compound `CN(C)c1cc(C(=O)N2CCCC2c2cnn(C)c2)ccn1` (stereo not drawn), the INHIBITION is reported as 22.3%.

Take `COCC(=O)Nc1cnc(N2CCOCC2)nc1`: the INHIBITION was 26.9%.

On to `CC(=O)NC(=O)C1(CCCc2ccncc2)CCN1` (stereo not drawn), for which the INHIBITION turned out to be 12.3%.

With `COc1ccc(CN(C)Cc2c(C)noc2C)c(Cl)c1OC`, the INHIBITION is 14.3%.

As to `NC(=O)CCN(C(=O)c1cccc2c1OCO2)c1ccccc1`, the INHIBITION was determined as 51.5%.

As to `CCC1CN(CC(=O)NCCN(CC)CC)c2ccccc2S1` (stereo not drawn), the INHIBITION was determined as 19.4%.

Consider `O=C(CN1CCCCC1Cn1cccn1)NC1CCN(C2CC2)CC1` (stereo not drawn), for which the INHIBITION was found to be 26.8%.

With `Cc1cc(CN(CC(N)=O)CC(C)C)no1`, the INHIBITION is recorded as 7.39%.

`O=C1CC2(CNCCN(C(=O)Nc3ccccc3)C2)CN1` (stereo not drawn): the INHIBITION is listed as 16.1%.

Regarding `Cn1cncc1C(=O)N1CCCC(c2ccn[nH]2)C1` (stereo not drawn), the INHIBITION was -35.9%.

`NC(=O)Nc1cccc(C(=O)N(Cc2ccncc2)C2CC2)c1`: the INHIBITION was found to be 71.1%.

Regarding `CC(C)c1nsc(N2CCC(OCCN3CCOCC3)CC2)n1`, the INHIBITION is 54.6%.

In the case of `CCNC(=O)N1CCC(NC(=O)NCCc2cc3ccccc3o2)C1` (stereo not drawn), the INHIBITION is reported as -43.8%.

`CN1CCC(Oc2ccc(NC(=O)c3ccccc3Br)cc2)CC1`: the INHIBITION came to 51.8%.

`CCCNc1cc(-c2c[nH]nc2C2CCN(C(=O)C3CCC3)C2)ccn1` (stereo not drawn): the INHIBITION was 87.35%.

On to `O=C(NCc1cc[nH]n1)N1CCN(c2ccccc2Cl)CC1`, for which the INHIBITION turned out to be 39.2%.

Take `Cc1cc(CNC(=O)C2CC(=O)N(CCN(C)C)C2)cc(C)n1` (stereo not drawn): the INHIBITION is 16.5%.

For the compound `CCC(=O)c1ccc(OCC(=O)NC(C)c2nnn[nH]2)cc1` (stereo not drawn), the INHIBITION worked out at -47.9%.

As to `Cc1nc(C(C)(C)C)sc1C(=O)NCCNc1ncccc1C#N`, the INHIBITION is listed as -26.6%.

Take `Cc1ccc(N2CC[C@H]3C[C@@H](C(=O)N4CCOCC4)O[C@H]3C2)nn1`: the INHIBITION was found to be 34.1%.

On to `Cn1ccnc1C(O)c1ccccc1N1CCN(CC2CCCC2)CC1` (stereo not drawn), for which the INHIBITION is reported as 13%.

As for `Cc1noc(CCCC(=O)NC(C)c2ccccn2)n1` (stereo not drawn), the INHIBITION came to 13.9%.

Turning to `CN(C)c1ccc(CN(CC2CCCO2)C(=O)c2csnn2)cc1` (stereo not drawn), the INHIBITION came to 11.8%.

Consider `O=C(NC1CCCN(c2ccccc2Cl)C1)c1c[nH]nn1` (stereo not drawn), for which the INHIBITION is given as 21.1%.

Regarding `CC(C)(C)c1ncc(C(=O)NCCNC(=O)Cc2ccccc2)s1`, the INHIBITION was determined as 45.7%.

On to `O=C1CC2(CCCCN2C(=O)c2ccncc2)CN1CC1CC1` (stereo not drawn), for which the INHIBITION is recorded as 23.5%.

`Cc1nc(N2CCCC2)nc2c1CCN(C(=O)CC1CCCC1)CC2`: the INHIBITION came to -10.3%.

Consider `CN(Cc1nccn1CC(F)(F)F)C(=O)c1ccc(F)c(F)c1`, for which the INHIBITION was found to be -17.4%.

On to `CC(C)CN1CCC2(Cc3ccccc3NC2=O)C1` (stereo not drawn), for which the INHIBITION is recorded as 58.7%.

With `Nc1nc(CCNc2ncnc3c2CCN(C(=O)C2CC2)C3)cs1`, the INHIBITION is on record as -66.7%.

For the compound `Cc1cccc(NC(=O)[C@@H]2CCCN2Cc2ccccc2C#N)n1`, the INHIBITION came out at 0.342%.

Take `CCn1cc(CNc2ccc(Br)c(OC)c2)cn1`: the INHIBITION was 32%.

With `CCOc1cc(C)nc(N2CCN(C(=O)Cn3cc(C)cn3)CC2)n1`, the INHIBITION is given as -83.4%.

As to `CN1Cc2ccccc2CC2(CCN(Cc3nccn3C)CC2)C1=O`, the INHIBITION is recorded as 34.5%.

Turning to `OCc1ccc(N2CCN(c3ncccn3)CC2)c(F)c1`, the INHIBITION is on record as 31.3%.

Regarding `CCc1cc(C(=O)N2CCC(c3cc4ncccc4cn3)CC2)on1`, the INHIBITION turned out to be 20.8%.

On to `COC(=O)c1ccc(N2CCN(C(=O)c3ccco3)C(C)C2)cc1` (stereo not drawn), for which the INHIBITION is on record as -34%.

As for `O=C([C@@H]1C[C@@H]2CCN(C3CCOCC3)C[C@H]2O1)N1CCOCC1`, the INHIBITION is -28%.

Turning to `CN(c1nc(Cn2cc(Br)ccc2=O)cs1)C1CC1`, the INHIBITION is 0%.
